Source: PubChem BioAssay AID602340 (Broad Institute, 2012)
In all, about 330,000 compounds went through this assay and about 2,600 (0.79%) were called active. The list comes from a sample in which actives are over-represented; it also holds similar structures and randomly drawn compounds. A number with no mark means an inactive call.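 The calls were made as follows: active = mean ATP rescue above about 67%, or every replicate alone reaching that limit (limit read from the data, passing the limit was not always enough); inconclusive = no clear call, values can overlap the other calls; inactive = mean under the limit and some replicate under it.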

Assay: protection of differentiated C2C12 cells from simvastatin – single point, plate reader, primary screen (AID 602340);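 also: myotubes were challenged with 10 µM simvastatin during compound exposure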
Settings: C2C12 myotubes + simvastatin, ATP luminescence, 48 h; at 7.49 µM; hits give high values; scaled: DMSO 0, geranylgeraniol control 100

Compound | rescue of ATP level
COc1cc(/C=N/NC(=O)CNC(=O)c2ccncc2)ccc1OC(C)=O | -8.66%
O=C(NCc1ccco1)C1CCCN(S(=O)(=O)c2ccccc2)C1 (centres undefined) | 133% (active)
CCN(CC(=O)NC(=O)NCc1ccccc1)Cc1nc2ccccc2c(=O)[nH]1 | -7.59%
C[C@H](CO)N1C[C@H](C)[C@@H](CN(C)Cc2ccc(Cl)c(Cl)c2)Oc2ccc(NC(=O)Cn3cnnn3)cc2CC1=O | 88.7% (active)
COc1ccc(NC(=O)Nc2cccc3c2O[C@H](CN(C)C(=O)Nc2cccc4ccccc24)[C@H](C)CN([C@H](C)CO)C3=O)cc1 | 60%
CCC(=O)Nc1ccc(C(=O)Nc2cc(C)on2)cc1 | 84.9% (active)
O=C(c1cc2cc(F)ccc2[nH]1)N1CCN(c2ccc(F)cc2)CC1 | 0.946%
Cc1ccc(C(=O)N2CCCC2)c(F)c1F | 16.3%
CN(CC(=O)NC1CCCCC1)S(=O)(=O)c1cccc2cccnc12 | -5.41%
Cc1cc(C)c2c(-n3cccc3)c(C(=O)NNS(=O)(=O)c3ccc(F)cc3)sc2n1 | 7.07%
Cc1noc(C)c1NC(=O)N(C)C[C@H]1Oc2c(NC(=O)c3nc4ccccc4s3)cccc2C(=O)N([C@@H](C)CO)C[C@@H]1C | -9.27%
CCC(=O)Nc1ccccc1N1CCN(S(C)(=O)=O)CC1 | 5.38%
CCCNC(=O)[C@@H]1[C@@H](CO)[C@@H]2Cn3c(ccc(-c4ccccc4F)c3=O)[C@H]1N2CC1CC1 | -5.23%
C[C@@H](NC(=O)[C@H]1[C@H](CO)[C@H]2Cn3c(cccc3=O)[C@@H]1N2Cc1cccnc1)c1ccccc1 | -8.14%
CO[C@@H]1CN(C)C(=O)c2ccc(NS(=O)(=O)c3cccc(F)c3)cc2OC[C@H](C)N(C(=O)Cc2cccnc2)C[C@@H]1C | 19.8%
CCOC(=O)c1c(NC(=O)CSc2nnc(CN3CCOCC3)n2C)sc2c1CCCC2 | -1.41%
O=C(Nc1ccccc1)N1C[C@H]2[C@@H](c3ccccc31)[C@H](CO)N2Cc1ccc(F)cc1 | 3.11%
Cc1ccc(C2=CSC3=NS(=O)(=O)CCN23)cc1C | 1.19%
COc1ccc(S(=O)(=O)Nc2ccc3c(c2)C(=O)N([C@@H](C)CO)C[C@H](C)[C@H](CN(C)Cc2ccc4c(c2)OCO4)OCCCC[C@H](C)O3)cc1 | -65.3%
OCCCNC(c1ccccc1)c1ccc(O)cc1 (centres undefined) | 116% (active)
CCS(=O)(=O)N1[C@H](CO)[C@@H](c2ccc(C#CC(C)C)cc2)[C@@H]1C#N | -1.94%
O=C(NCc1nnnn1-c1ccc(Cl)cc1)c1ccc([N+](=O)[O-])o1 | 89% (active)
O=C(c1c(F)cccc1Cl)N1CCN(c2ccccn2)CC1 | -10.5%
CCOC(=O)Nc1ccc(NC(=O)OCC)cc1 | -0.0995%
